According to PMC5540273 (PLoS ONE, 2017):

Assays:
Conditions in all cases: concentration: 1 μM, replicates: in singlicate; n = 1
[1] = tested on: ACVR2B
[2] = tested on: ACVRL1
[3] = tested on: T1, ADCK3
T1 construct: gene CABC1

[4] = tested on: ADCK4
[5] = tested on: AKT1
[6] = tested on: AKT2
[7] = tested on: AKT3
[8] = tested on: ALK
[9] = tested on: T2, AMPK-alpha1
T2 construct: gene PRKAA1

[10] = tested on: T3, AMPK-alpha2
T3 construct: gene PRKAA2

[11] = tested on: ANKK1
[12] = tested on: T4, ARK5
T4 construct: gene NUAK1

[13] = tested on: T5, ASK1
T5 construct: gene MAP3K5

[14] = tested on: T6, ASK2
T6 construct: gene MAP3K6

[15] = tested on: AURKA
[16] = tested on: AURKB
[17] = tested on: AURKC
[18] = tested on: AXL
[19] = tested on: T7, BIKE
T7 construct: gene BMP2K

[20] = tested on: BLK
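Note: KINOMEscan kinase panel screen.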

Row | Structure (SMILES) | %Inh [1] [%] | %Inh [2] [%] | %Inh [3] [%] | %Inh [4] [%] | %Inh [5] [%] | %Inh [6] [%] | %Inh [7] [%] | %Inh [8] [%] | %Inh [9] [%] | %Inh [10] [%] | %Inh [11] [%] | %Inh [12] [%] | %Inh [13] [%] | %Inh [14] [%] | %Inh [15] [%] | %Inh [16] [%] | %Inh [17] [%] | %Inh [18] [%] | %Inh [19] [%] | %Inh [20] [%]
1 | CC(C)(C)c1ccc(C(=O)Nc2cn3cc(-c4cccnc4)ccc3n2)cc1 | 0 | 0 | 19 | 0 | 0 | 0 | 4 | 0 | 43 | 0 | 11 | 14 | 94.9 | 0 | 0 | 34 | 19 | 25 | 8 | 8
2 | O=C(Nc1n[nH]c2cc(-c3cccc(F)c3F)ccc12)C1CC1 [SB-733894] | 18 | 29 | 6 | 0 | 0 | 0 | 1 | 0 | 0 | 0 | 0 | 0 | 0 | 5 | 23 | 25 | 54 | 0 | 21 | 0
3 | O=C(Nc1n[nH]c2nc(-c3nccs3)c(Br)cc12)C1CC1 [SB-742251] | 11 | 0 | 15 | 19 | 0 | 1 | 0 | 26 | 10 | 8 | 0 | 0 | 4 | 21 | 0 | 31 | 13 | 15 | 36 | 0
4 | Fc1cc(Cl)ccc1Nc1ccnc2cc(-c3ccc(CN4CCCCC4)o3)ccc12 [GW560116] | 52 | 0 | 0 | 38 | 0 | 0 | 0 | 4 | 0 | 0 | 0 | 0 | 0 | 0 | 95.7 | 0 | 0 | 0 | 0 | 55
5 | Cc1cccc(-c2nc(Nc3ccncc3)c3ccccc3n2)n1 [GW855857] | 36 | 65 | 27 | 0 | 20 | 0 | 0 | 0 | 0 | 12 | 0 | 0 | 0 | 0 | 0 | 10 | 0 | 7 | 1 | 1
6 | Cc1ccc(NC(=O)Nc2cc(C(C)(C)C)nn2-c2ccccc2)cc1 [GSK1014915] | 5 | 5 | 25 | 25 | 0 | 14 | 20 | 28 | 0 | 11 | 0 | 0 | 1 | 22 | 0 | 17 | 18 | 2 | 22 | 20
7 | Nc1ncnc2[nH]c(-c3ccccc3)nc12 [AH5015] | 0 | 0 | 25 | 12 | 0 | 9 | 0 | 33 | 2 | 17 | 14 | 0 | 5 | 20 | 100 | 24 | 14 | 0 | 24 | 10
8 | Cl.Oc1ccc(-c2nc(-c3ccccc3)[nH]c2-c2ccncc2)cc1 [SB-428218] | 13 | 0 | 5 | 82 | 0 | 18 | 0 | 44 | 0 | 0 | 10 | 62 | 24 | 0 | 0 | 32 | 0 | 0 | 0 | 58
9 | NC(=O)c1nnc2ccccc2c1N | 24 | 0 | 81 | 1 | 7 | 0 | 0 | 24 | 25 | 6 | 34 | 0 | 20 | 40 | 0 | 32 | 40 | 19 | 51 | 0
10 | CCCc1ccc(S(=O)(=O)NC2CCN(c3ccnc(Nc4ccc(F)cc4)n3)C2)cc1 (stereo not shown) [GSK1379715] | 0 | 0 | 14 | 34 | 0 | 100 | 0 | 32 | 6 | 0 | 0 | 0 | 2 | 0 | 0 | 29 | 5 | 12 | 0 | 0
11 | COc1ccc(Nc2nccc(NCCNC(=O)Nc3ccccc3F)n2)cc1 [GSK1379901] | 0 | 0 | 15 | 25 | 0 | 0 | 0 | 48 | 0 | 0 | 22 | 23 | 0 | 4 | 12 | 36 | 28 | 0 | 12 | 0
12 | Nc1nc(-c2nccs2)c(-c2ccnc3ccccc23)s1 [GW693542] | 48 | 15 | 0 | 39 | 0 | 3 | 100 | 36 | 0 | 12 | 6 | 0 | 5 | 0 | 0 | 0 | 0 | 42 | 4 | 42
13 | Cc1csc(-c2nc(Nc3ccncc3)c3ccccc3n2)n1 [GW869640] | 4 | 7 | 14 | 0 | 0 | 3 | 15 | 43 | 12 | 11 | 18 | 0 | 11 | 37 | 41 | 45 | 1 | 0 | 0 | 5
14 | COc1ccc(CNC(=O)NC2CCN(c3ccnc(Nc4cc(OC)c(OC)c(OC)c4)n3)C2)cc1 (stereo not shown) [GSK1379748] | 0 | 0 | 24 | 76 | 0 | 0 | 0 | 27 | 10 | 0 | 33 | 25 | 0 | 12 | 79 | 84 | 60 | 8 | 25 | 0
15 | Cc1ccc(NC(=O)Nc2cccc(Cl)c2)cc1-c1ccc(C(=O)Nc2ccncc2)cc1 [GSK1398468] | 1 | 0 | 5 | 34 | 0 | 8 | 0 | 20 | 7 | 13 | 17 | 6 | 2 | 0 | 15 | 14 | 44 | 0 | 29 | 0
16 | O=C(Nc1ccc2c(c1)OCO2)NC1CCN(c2ccnc(Nc3ccc(F)cc3)n2)C1 (stereo not shown) [GSK1379724] | 0 | 0 | 6 | 36 | 0 | 0 | 0 | 29 | 10 | 0 | 0 | 8 | 3 | 0 | 0 | 99.4 | 52 | 5 | 27 | 19
17 | Cn1ccc2ncnc(Oc3cccc(C(=O)Nc4ccccc4)c3)c21 | 1 | 0 | 6 | 17 | 0 | 0 | 10 | 0 | 0 | 0 | 28 | 14 | 0 | 0 | 21 | 0 | 26 | 3 | 14 | 1
18 | COc1ccccc1-c1ccc2c(NC(=O)C3CC3)n[nH]c2n1 [SB-711239] | 52 | 0 | 11 | 19 | 0 | 2 | 3 | 18 | 5 | 13 | 9 | 0 | 11 | 17 | 0 | 0 | 0 | 12 | 0 | 6
19 | CS(=O)(=O)c1ccc(-c2c(-c3ncn[nH]3)sc(N3CCOCC3)c2C#N)cc1 | 0 | 8 | 3 | 0 | 1 | 15 | 0 | 9 | 22 | 8 | 0 | 1 | 0 | 0 | 22 | 0 | 2 | 0 | 6 | 8
20 | Cc1cc(NCC(c2ccccc2)c2ccccc2)nc(NCc2ccc(C(F)(F)F)cc2)n1 [GW497681] | 0 | 0 | 10 | 86 | 0 | 0 | 0 | 3 | 0 | 0 | 9 | 13 | 0 | 0 | 7 | 15 | 8 | 0 | 0 | 25
